In PubChem BioAssay (EPA / NIEHS):
Results filed as inconclusive are left out. Active and inactive are the calls of the source. How the source made its calls: active means hit-call score of the fitted dose curve at least 0.9, where 1 is the maximum; inconclusive means response in the unintended direction; inactive means score below 0.9.

What was measured:
[1] = TOX21_p53_BLA_p2_viability: Viability Assessment in the Tox21 HCT-116 p53 Agonism Beta-lactamase Assay, Phase 2 (AID 2283591);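 further: compound exposure lasted 16 h at 37 °C; actives lower the ATP signal meaning cytotoxicity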
Method in brief: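 HCT116 p53-bla cells, 4000/well, dosed after 5 h plating (217-fold dilution of DMSO stocks) and incubated 16 h at 37C. Viability taken as cellular ATP by CellTiter-Glo luminescence after 30 min RT; signal loss marks cytotoxicity.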

[2] = target: Cellular tumor antigen p53 (Homo sapiens) (UniProt P04637); assay: TOX21_p53_BLA_p2_ratio: Tox21 HCT-116 p53 Agonism Beta-lactamase Assay, Ratio, Phase 2 (AID 2283592)
Sequence of Cellular tumor antigen p53 (Homo sapiens) (P04637 whole entry, looked up): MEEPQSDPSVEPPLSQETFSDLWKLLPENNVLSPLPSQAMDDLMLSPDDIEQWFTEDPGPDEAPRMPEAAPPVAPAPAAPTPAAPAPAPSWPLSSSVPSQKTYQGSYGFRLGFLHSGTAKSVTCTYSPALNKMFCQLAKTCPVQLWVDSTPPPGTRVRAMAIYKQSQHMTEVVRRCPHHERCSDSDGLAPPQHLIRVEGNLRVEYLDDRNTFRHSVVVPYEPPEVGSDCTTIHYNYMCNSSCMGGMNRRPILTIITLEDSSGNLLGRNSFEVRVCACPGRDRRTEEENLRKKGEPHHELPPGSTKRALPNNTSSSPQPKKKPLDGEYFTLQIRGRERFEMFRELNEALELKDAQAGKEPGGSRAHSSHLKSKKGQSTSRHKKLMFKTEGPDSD
Method in brief: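 In this cell-based reporter format, HCT116 cells were dosed with chemicals delivered from DMSO by 217-fold dilution and incubated 16 h at 37C. Emission at 460 and 530 nm after 2 h CCF4-AM loading provided the ratio, fitted upward versus DMSO.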

[3] = TOX21_p53_BLA_p3_viability: Viability Assessment in the Tox21 HCT-116 p53 Agonism Beta-lactamase Assay, Phase 3 (AID 2283593);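 further: cells exposed to compound for 16 h before reading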
Method in brief: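 HCT116 cells, 4000/well, dosed 5 h after plating by pin transfer (217-fold dilution from DMSO stock) and incubated 16 h at 37C, 5% CO2. Viability read as ATP luminescence with CellTiter-Glo after 30 min at room temperature.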

[4] = target: Cellular tumor antigen p53 (Homo sapiens) (UniProt P04637); assay: TOX21_p53_BLA_p3_ratio: Tox21 HCT-116 p53 Agonism Beta-lactamase Assay, Ratio, Phase 3 (AID 2283596)
Method in brief: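 HCT116 p53-bla cells (4000/well) given compound in DMSO (217-fold dilution) after 5 h, incubated 16 h at 37C. CCF4-AM substrate 2 h at room temperature; 460/530 nm emission ratio, gain fitted against DMSO.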

[5] = TOX21_p53_BLA_p4_viability: Viability Assessment in the Tox21 HCT-116 p53 Agonism Beta-lactamase Assay, Phase 4 (AID 2283597);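 further: hits lower the luminescence signal meaning cytotoxicity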
Method in brief: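 We seeded HCT116 p53 reporter cells at 4000/well and waited 5 h. We then added compounds in DMSO at a 217-fold dilution and incubated for 16 h. Viability was read as CellTiter-Glo luminescence after 30 min at RT.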

[6] = TOX21_p53_BLA_p5_viability: Viability Assessment in the Tox21 HCT-116 p53 Agonism Beta-lactamase Assay, Phase 5 (AID 2283600)
Method in brief: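 Compounds, pinned from DMSO at 217-fold dilution, were left on the cells for 16 h. The viability endpoint was ATP content measured by CellTiter-Glo luminescence, where falling signal reflects cytotoxicity.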

[7] = target: Cellular tumor antigen p53 (Homo sapiens) (UniProt P04637); assay: TOX21_p53_BLA_p4_ratio: Tox21 HCT-116 p53 Agonism Beta-lactamase Assay, Ratio, Phase 4 (AID 2283601)
Method in brief: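 HCT-116 p53 beta-lactamase reporter cells (4000/well) preincubated 5 h, then compound (217-fold dilution of DMSO stock) for 16 h at 37C. CCF4-AM substrate added 2 h at room temperature; 460/530 nm emission ratio fitted upward versus DMSO.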

THRA (gene 7067) = THRA (gene 7067) (UniProt P10827); assay: TOX21_TRA_COA_Antagonist_Followup_ratio: Tox21 Thyroid Hormone Receptor alpha Antagonism through Coactivator Recruitment Follow-Up Assay, Ratio (AID 2283953)
Sequence of THRA (gene 7067) (P10827 whole entry, looked up, the tested form may be a part): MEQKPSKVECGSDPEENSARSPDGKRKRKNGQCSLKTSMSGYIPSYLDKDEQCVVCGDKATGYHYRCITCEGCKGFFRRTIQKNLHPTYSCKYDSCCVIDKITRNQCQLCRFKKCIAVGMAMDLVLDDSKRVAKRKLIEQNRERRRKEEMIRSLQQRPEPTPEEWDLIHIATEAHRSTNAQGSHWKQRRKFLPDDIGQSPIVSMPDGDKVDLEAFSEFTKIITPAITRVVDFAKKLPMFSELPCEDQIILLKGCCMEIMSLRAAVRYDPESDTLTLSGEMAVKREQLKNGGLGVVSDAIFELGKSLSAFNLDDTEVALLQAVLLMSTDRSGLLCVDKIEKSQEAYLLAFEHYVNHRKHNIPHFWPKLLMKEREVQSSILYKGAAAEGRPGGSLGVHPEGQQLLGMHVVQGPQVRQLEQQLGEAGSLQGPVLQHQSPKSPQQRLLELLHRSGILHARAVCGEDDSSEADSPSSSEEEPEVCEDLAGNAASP
Method in brief: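 This follow-up to the GH3 luciferase screen checks specificity in a cell-free format. It measures SRC-2 coactivator peptide binding to TRα LBD by TR-FRET and scores loss of ratio signal relative to DMSO.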

THRB (gene 7068) [8] = target: THRB (gene 7068) (UniProt P10828); assay: TOX21_TRB_BLA_Antagonist_Followup_ratio: Tox21 Thyroid Hormone Receptor beta Antagonism Beta-lactamase (BLA) Follow-Up Assay, Ratio (AID 2283958)
Sequence of THRB (gene 7068) (P10828 whole entry, looked up, the tested form may be a part): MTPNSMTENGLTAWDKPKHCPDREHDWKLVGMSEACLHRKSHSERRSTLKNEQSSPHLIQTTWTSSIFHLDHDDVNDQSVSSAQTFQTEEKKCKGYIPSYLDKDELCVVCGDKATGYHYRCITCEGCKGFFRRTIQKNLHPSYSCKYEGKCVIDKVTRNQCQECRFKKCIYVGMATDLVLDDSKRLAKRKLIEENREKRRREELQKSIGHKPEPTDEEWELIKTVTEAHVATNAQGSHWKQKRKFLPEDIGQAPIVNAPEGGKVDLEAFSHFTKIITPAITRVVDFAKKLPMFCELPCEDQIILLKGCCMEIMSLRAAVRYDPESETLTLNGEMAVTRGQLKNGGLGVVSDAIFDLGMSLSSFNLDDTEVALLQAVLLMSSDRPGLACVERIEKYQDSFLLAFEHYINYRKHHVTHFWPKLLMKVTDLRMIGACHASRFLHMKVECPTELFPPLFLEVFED
Method in brief: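 GAL4-DBD/human TRβ-LBD fusion in GeneBLAzer UAS-bla HEK293T cells, 3,000 cells/well in phenol red-free DMEM with 2% charcoal-stripped FBS; compounds at 11 concentrations in triplicate, 18 h at 37C. CCF4-AM substrate 2 h, 460:530 nm ratio relative to DMSO.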

[9] = TOX21_TRB_BLA_Antagonist_Followup_viability: Viability Assessment in the Tox21 Thyroid Hormone Receptor beta Antagonism Beta-lactamase (BLA) Follow-Up Assay (AID 2283961)
Method in brief: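 Viability read as CellTiter-Glo ATP luminescence (loss of signal = cytotoxicity) in the same plates as the TRβ-bla readout. TRβ-LBD/GAL4 UAS-bla HEK293T cells were exposed to compounds, 11 concentrations in triplicate, for 18 h at 37C/5% CO2.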

THRB (gene 7068) [10] = target: THRB (gene 7068) (UniProt P10828); assay: TOX21_TRB_COA_Antagonist_Followup_ratio: Tox21 Thyroid Hormone Receptor beta Antagonism through Coactivator Recruitment Follow-Up Assay, Ratio (AID 2283967)
Method in brief: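 Cell-free TR-FRET: GST-TRb LBD (5.0 nM) with fluorescein-SRC-2 peptide (200 nM) and Tb anti-GST antibody (2 nM), 0.10% BSA. 520:495 nm emission ratio normalized to DMSO (0%) and T3 (100%).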

[11] = TOX21_TR_RXR_BLA_Antagonist_Followup_viability: Viability Assessment in the Tox21 Thyroid Hormone Receptor beta Retinoid X Receptor alpha (RXRa) Antagonism Beta-lactamase (BLA) Follow-Up Assay (AID 2283979)
Method in brief: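 RXRa-bla HEK293T cells (2,500/well, phenol red-free DMEM, 2% charcoal-stripped FBS) were attached 5 h, then exposed to compounds at 11 concentrations in triplicate for 16 h at 37C. Viability measured by CellTiter-Glo ATP luminescence, bidirectional fitting versus DMSO.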

[12] = ACEA_ER_AUC_viability: ACEA Biosciences xCELLigence Real-Time Cell Analysis on Estrogen Receptor Agonism for Viability (AID 2283782);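 further: continuous compound exposure with impedance area under curve over 80 h; hit means loss of impedance signal meaning reduced cell growth or viability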
Method in brief: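 T47D cells preconditioned in phenol red-free RPMI with charcoal-stripped FBS, then dosed with 8-point 1:4 series from 100 uM (up to 0.5% DMSO). Impedance monitored up to ~80 h; area-under-curve loss versus DMSO taken as viability.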

Measured: outcome

Cc1nc2ccccc2n1Cc1ccc(Cl)cc1
not listed: [12]
inactive: all other assays above

CC/C=C\C/C=C\C/C=C\C/C=C\C/C=C\CCCC(=O)O
inactive: [1] | [2] | [3] | [4] | [5] | [6] | [7]

CN[C@@H]1[C@H](O)[C@H](NC)[C@H]2O[C@@]3(O)C(=O)C[C@@H](C)O[C@H]3O[C@@H]2[C@H]1O
inactive: [1] | [2] | [3] | [4] | [5] | [6] | [7]

O=C(O)CCCCCCCCCCCBr
inactive: [1] | [2] | [3] | [4] | [5] | [6] | [7]

CNC(=O)CN(CCN(CCN(CC(=O)[O-])CC(=O)NC)CC(=O)[O-])CC(=O)[O-].O.[Gd+3]
inactive: [1] | [2] | [3] | [4] | [5] | [6] | [7]

CC1(C)CC(N)CC(C)(C)N1
not listed: THRA (gene 7067) | THRB (gene 7068) [8] | [9] | THRB (gene 7068) [10] | [11]
inactive: all other assays above
